According to ChEMBL document CHEMBL1157539, “Thousands of chemical starting points for antimalarial lead identification” (Nature, 2010):

Test system: Plasmodium falciparum
Assay: GSK_TCMDC: Inhibition of Plasmodium falciparum 3D7 in whole red blood cells, using parasite LDH activity as an index of growth. Test compounds present at 2uM
Assay type: functional

Row | Structure (SMILES) | Inhibition [%]
1 | CNCc1ccc(CN(C)c2nc(N)c3cc(OC)c(OC)cc3n2)cc1.O=C(O)C(F)(F)F | 96
2 | O=C(NC1CCN(CCCOc2ccnc3cc(Cl)ccc23)C1)c1ccc(Br)cc1 (centres undefined) | 86
3 | O=C(Nc1ccc(Cl)cc1Cl)N[C@H]1CCN(CCCCCNC(=O)C2CC2c2ccc(Cl)c(Cl)c2)C1 (some centres undefined) | 94
4 | O=C(CSc1nn(-c2ccccc2)c(=S)s1)c1c[nH]c2ccccc12 | 93
5 | CCc1c(CCNCCCCCCNCCc2ccc(OC)cc2)ccc(OC)c1OC.Cl | 98
6 | COc1ccc2ncc(Cl)c(CCN3CC[C@@H](CNCc4cc5c(cn4)OCS5)C3)c2n1.Cl | 99
7 | Fc1cccc(Nc2nc(NCc3ccc4ccsc4c3)nc(Nc3cccc(F)c3)n2)c1 | 94
8 | CCc1cccc(-n2c(=O)c3cccnc3n2CC(=O)NC2CCCC2)c1 | 94
9 | CCCN(CCC)CCOc1ccc(C(O)(C#CC(O)(c2ccc(OCCN(CCC)CCC)cc2)c2cccc(Cl)c2)c2cccc(Cl)c2)cc1 (centres undefined) | 100
10 | COc1ccccc1-n1ccnc1SCC(=O)Nc1cc(C(F)(F)F)ccc1Cl | 97
11 | O=C(NC1CCN(Cc2ccccc2)CC1)c1csc2nc(-c3ccc(Cl)cc3)cn12 | 98
12 | N#Cc1ccc(N2CCN(Cc3ccc(-c4ccc(-c5nc6cc(C(F)(F)F)ccc6[nH]5)cc4)cc3)CC2)nc1.O=C(O)C(F)(F)F | 100
13 | O=C(/C=C/c1ccc(C(F)(F)F)cc1)NCCCCCN1CCC(c2c[nH]c3ccccc23)CC1 | 100
14 | COCCn1c(Sc2ccc(C#N)c([N+](=O)[O-])c2)nnc1-c1ccc(N(C)C)cc1 | 89
